# Reference: PubChem BioAssay (EPA / NIEHS)
# Where “and” joins values, the source holds several entries; their conditions need not be identical. Equal values may be shown once. Inconclusive results are not listed. Where a structure was tested more than once in an assay, its records may differ in their call. Calls of active or inactive are those of the source. Rule for the calls, unless noted: active = hit-call score of the fitted dose curve at least 0.9, where 1 is the maximum; inactive = score below 0.9.
# Experiments:
# [1] = BSK_4H_Eotaxin3: BioMAP Diversity Plus: 4H Assay for Eotaxin 3 Biomarker Activity (AID 2283000); conditions: primary human endothelial cells (HUVEC); actives raise or lower the signal;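 for outcome: CCL26 protein level quantified by ELISA in parallel with SRB cytotoxicity check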
# How it was run: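 Chemicals were added to human umbilical vein endothelium cultures, and Eotaxin-3 was quantified by ELISA at 24 h. Values were derived by bidirectional fitting with DMSO serving as negative control and activity baseline.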
# [2] = target: human Peroxisome Proliferator-activated Receptor alpha (PPARa), PPARA (gene 5465) (UniProt Q07869); assay: ATG_PPARa_TRANS: Attagene TRANS-FACTORIAL HepG2 Assay for human Peroxisome Proliferator-activated Receptor alpha (PPARa) (AID 2283001; active = hit-call score of the fitted dose curve at least 0.9, where 1 is the maximum;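 for AC50: potency for gain of reporter signal over DMSO so agonist or activator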)
# human Peroxisome Proliferator-activated Receptor alpha (PPARa), PPARA (gene 5465), sequence (Q07869 whole entry, looked up, the tested form may be a part): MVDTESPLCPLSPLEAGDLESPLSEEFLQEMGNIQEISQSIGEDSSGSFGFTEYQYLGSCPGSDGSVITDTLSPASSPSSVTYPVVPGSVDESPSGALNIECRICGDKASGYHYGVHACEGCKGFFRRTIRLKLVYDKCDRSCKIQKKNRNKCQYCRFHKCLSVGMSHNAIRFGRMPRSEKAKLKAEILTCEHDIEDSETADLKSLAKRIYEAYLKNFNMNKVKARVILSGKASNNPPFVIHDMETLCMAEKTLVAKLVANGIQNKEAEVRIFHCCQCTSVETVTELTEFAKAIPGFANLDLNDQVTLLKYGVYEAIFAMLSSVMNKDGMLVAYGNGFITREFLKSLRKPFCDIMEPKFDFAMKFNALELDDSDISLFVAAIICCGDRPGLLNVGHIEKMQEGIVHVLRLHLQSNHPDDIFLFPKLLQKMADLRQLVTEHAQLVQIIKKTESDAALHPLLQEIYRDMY
# How it was run: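 Read-out is fluorescence of reporter cDNA fragments resolved by capillary electrophoresis after RT-PCR. Human HepG2 liver cells carried transfected PPARa-Gal4 chimera and GAL4-UAS reporter units, treated 24 h; activity scored as increase over DMSO.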
# [3] = target: human Peroxisome Proliferator-activated Receptor delta (PPARd), PPARD (gene 5467) (UniProt Q03181); assay: ATG_PPARd_TRANS: Attagene TRANS-FACTORIAL HepG2 Assay for human Peroxisome Proliferator-activated Receptor delta (PPARd) (AID 2283002; active = hit-call score of the fitted dose curve at least 0.9, where 1 is the maximum)
# human Peroxisome Proliferator-activated Receptor delta (PPARd), PPARD (gene 5467), sequence (Q03181 whole entry, looked up, the tested form may be a part): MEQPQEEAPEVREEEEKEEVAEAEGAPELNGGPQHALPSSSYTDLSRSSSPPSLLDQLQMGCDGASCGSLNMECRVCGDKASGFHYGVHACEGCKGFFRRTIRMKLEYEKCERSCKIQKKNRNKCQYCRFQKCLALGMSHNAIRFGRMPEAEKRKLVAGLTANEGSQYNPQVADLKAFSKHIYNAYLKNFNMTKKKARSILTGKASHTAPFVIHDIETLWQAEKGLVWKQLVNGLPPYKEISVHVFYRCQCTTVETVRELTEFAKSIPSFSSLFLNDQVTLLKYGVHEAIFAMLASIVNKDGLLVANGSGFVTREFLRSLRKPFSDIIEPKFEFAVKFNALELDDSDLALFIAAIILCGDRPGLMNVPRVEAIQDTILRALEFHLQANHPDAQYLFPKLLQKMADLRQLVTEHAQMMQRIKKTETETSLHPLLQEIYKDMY
# How it was run: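 Transient HepG2 transfection (multiple GAL4-UAS RTUs, chimeric receptor-Gal4); 24 h dosing; total RNA → oligo(dT) RT → PCR → 6-FAM primer extension → HpaI cut → CE. Positive direction vs DMSO.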
# [4] = read-out: Intercellular Adhesion Molecule 1 (ICAM1), ICAM1 (gene 3383); assay: BSK_3C_ICAM1: BioMAP Diversity Plus: 3C Assay for Intercellular Adhesion Molecule 1 (ICAM1) Biomarker Activity (AID 2283003); conditions: primary human endothelial cells (HUVEC); actives raise or lower the signal
# How it was run: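 ICAM-1 levels measured by ELISA after HUVEC cultures in the 3C system had been dosed for 24 h. Gain or loss of signal relative to DMSO was fitted in both directions.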
# [5] = BSK_3C_Proliferation: Cell Proliferation Assessment in the BioMAP Diversity Plus: 3C Assay (AID 2283006); conditions: primary human endothelial cells (HUVEC);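 for AC50: potency may reflect either rise or fall in cell number versus DMSO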
# How it was run: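 Read-out is total protein by SRB absorbance at 560 nm, taken as a proxy for relative cell number. Primary human umbilical vein endothelium cultured below confluence was dosed for 48 h, TCA-fixed and SRB-stained; curves were fitted bidirectionally versus DMSO.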
# [6] = target: Peroxisome proliferator-activated receptor gamma (Homo sapiens) (UniProt P37231); assay: ATG_PPARg_TRANS: Attagene TRANS-FACTORIAL HepG2 Assay for human Peroxisome Proliferator-activated Receptor-gamma (PPARg) (AID 2283007; active = hit-call score of the fitted dose curve at least 0.9, where 1 is the maximum)
# Peroxisome proliferator-activated receptor gamma (Homo sapiens), sequence (P37231 whole entry, looked up, the tested form may be a part): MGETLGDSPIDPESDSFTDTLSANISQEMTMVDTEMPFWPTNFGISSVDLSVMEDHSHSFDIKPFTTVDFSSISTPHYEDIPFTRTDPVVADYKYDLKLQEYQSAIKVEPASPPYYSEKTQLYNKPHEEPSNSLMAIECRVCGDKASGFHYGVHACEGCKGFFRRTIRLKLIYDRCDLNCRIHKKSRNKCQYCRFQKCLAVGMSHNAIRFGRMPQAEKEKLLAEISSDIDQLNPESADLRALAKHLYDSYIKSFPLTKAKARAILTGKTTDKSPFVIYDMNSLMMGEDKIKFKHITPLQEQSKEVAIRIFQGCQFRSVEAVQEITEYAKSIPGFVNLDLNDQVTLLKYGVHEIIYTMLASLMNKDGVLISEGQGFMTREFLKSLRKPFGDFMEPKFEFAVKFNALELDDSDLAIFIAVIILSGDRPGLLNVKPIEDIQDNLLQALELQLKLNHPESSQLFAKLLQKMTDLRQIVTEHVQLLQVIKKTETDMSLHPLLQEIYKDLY
# How it was run: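 HepG2 cells are transiently transfected with GAL4-UAS reporter units driven by chimeric NR-Gal4 fusions and dosed for 24 h. Reporter mRNA is quantified by RT-PCR, 6-FAM labelling, HpaI digestion and capillary electrophoresis. Induction is scored against DMSO.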
# [7] = target: human RAR-related Orphan Receptor beta (RORb), RORB (gene 6096) (UniProt Q92753); assay: ATG_RORb_TRANS: Attagene TRANS-FACTORIAL HepG2 Assay for human RAR-related Orphan Receptor beta (RORb) (AID 2283010; active = hit-call score of the fitted dose curve at least 0.9, where 1 is the maximum)
# human RAR-related Orphan Receptor beta (RORb), RORB (gene 6096), sequence (Q92753 whole entry, looked up, the tested form may be a part): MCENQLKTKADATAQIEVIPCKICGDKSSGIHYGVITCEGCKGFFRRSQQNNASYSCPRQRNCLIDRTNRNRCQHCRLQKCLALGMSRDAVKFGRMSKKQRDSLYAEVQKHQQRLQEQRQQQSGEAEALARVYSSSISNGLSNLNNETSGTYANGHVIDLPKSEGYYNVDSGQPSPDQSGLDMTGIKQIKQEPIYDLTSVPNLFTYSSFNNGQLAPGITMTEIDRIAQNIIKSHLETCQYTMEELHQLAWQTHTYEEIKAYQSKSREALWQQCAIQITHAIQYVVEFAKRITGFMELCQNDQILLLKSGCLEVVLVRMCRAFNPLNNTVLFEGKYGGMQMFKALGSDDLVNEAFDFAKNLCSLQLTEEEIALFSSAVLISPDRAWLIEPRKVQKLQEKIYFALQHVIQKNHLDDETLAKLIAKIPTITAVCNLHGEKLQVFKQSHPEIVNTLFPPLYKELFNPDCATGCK
# How it was run: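 Readout is reporter-gene mRNA induction, detected as fluorescence after RT-PCR and capillary electrophoresis, fitted for gain of signal against DMSO controls. Transiently transfected HepG2 liver cells carrying GAL4-UAS reporter constructs were treated for 24 hours.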
# [8] = target: Retinoic acid receptor RXR-alpha (Homo sapiens) (UniProt P19793); assay: ATG_RXRa_TRANS: Attagene TRANS-FACTORIAL HepG2 Assay for human Retinoid X Receptor alpha (RXRa) (AID 2283012; active = hit-call score of the fitted dose curve at least 0.9, where 1 is the maximum)
# Retinoic acid receptor RXR-alpha (Homo sapiens), sequence (P19793 whole entry, looked up, the tested form may be a part): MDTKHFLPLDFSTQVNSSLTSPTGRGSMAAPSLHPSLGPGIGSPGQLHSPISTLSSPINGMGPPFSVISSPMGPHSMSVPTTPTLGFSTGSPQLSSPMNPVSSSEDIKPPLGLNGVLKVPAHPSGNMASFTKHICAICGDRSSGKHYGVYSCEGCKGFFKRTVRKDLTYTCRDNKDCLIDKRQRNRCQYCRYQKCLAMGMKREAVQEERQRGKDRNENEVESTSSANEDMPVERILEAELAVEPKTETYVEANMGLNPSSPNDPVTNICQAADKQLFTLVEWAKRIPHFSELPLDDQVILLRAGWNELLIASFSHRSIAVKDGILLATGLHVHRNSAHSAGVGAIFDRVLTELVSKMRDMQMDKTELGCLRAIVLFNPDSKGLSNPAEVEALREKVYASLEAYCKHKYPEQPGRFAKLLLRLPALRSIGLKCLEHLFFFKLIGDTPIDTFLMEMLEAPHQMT
# How it was run: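 Transient transfection of human HepG2 with multiple GAL4-UAS reporter constructs; 24 h compound exposure; total RNA isolated, reverse-transcribed, PCR-amplified, 6-FAM labelled, HpaI-cut, resolved by capillary electrophoresis. Positive-direction fit versus DMSO.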
# [9] = target: human Retinoid X Receptor beta (RXRb), RXRB (gene 6257) (UniProt P28702); assay: ATG_RXRb_TRANS: Attagene TRANS-FACTORIAL HepG2 Assay for human Retinoid X Receptor beta (RXRb) (AID 2283013; active = hit-call score of the fitted dose curve at least 0.9, where 1 is the maximum)
# human Retinoid X Receptor beta (RXRb), RXRB (gene 6257), sequence (P28702 whole entry, looked up, the tested form may be a part): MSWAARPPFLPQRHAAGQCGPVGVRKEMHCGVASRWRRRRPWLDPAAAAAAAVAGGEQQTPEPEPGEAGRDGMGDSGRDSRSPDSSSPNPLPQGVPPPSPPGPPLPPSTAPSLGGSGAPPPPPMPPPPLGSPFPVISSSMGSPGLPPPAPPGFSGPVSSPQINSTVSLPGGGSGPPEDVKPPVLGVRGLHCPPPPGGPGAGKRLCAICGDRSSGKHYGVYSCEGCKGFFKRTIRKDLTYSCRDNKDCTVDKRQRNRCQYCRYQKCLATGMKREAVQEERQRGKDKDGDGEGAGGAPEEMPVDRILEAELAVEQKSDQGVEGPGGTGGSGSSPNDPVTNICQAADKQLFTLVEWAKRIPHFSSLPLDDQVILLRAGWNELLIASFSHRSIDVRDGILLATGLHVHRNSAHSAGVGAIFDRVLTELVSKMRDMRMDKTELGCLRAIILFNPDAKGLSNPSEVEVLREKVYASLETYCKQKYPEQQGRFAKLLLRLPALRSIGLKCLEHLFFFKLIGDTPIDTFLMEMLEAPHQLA
# How it was run: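 Transfect HepG2 with GAL4-UAS multi-reporter constructs (chimeric NR-Gal4, TRANS format); dose compound 24 h; isolate RNA, RT-PCR, FAM primer extension, HpaI digest; quantify by capillary electrophoresis; positive direction vs DMSO.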
# [10] = target: human Thyroid Receptor alpha (THRa1), THRA (gene 7067) (UniProt P10827); assay: ATG_THRa1_TRANS: Attagene TRANS-FACTORIAL HepG2 Assay for human Thyroid Receptor alpha (THRa1) (AID 2283014; active = hit-call score of the fitted dose curve at least 0.9, where 1 is the maximum)
# How it was run: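 Reporter transcript induction, read by capillary electrophoresis of 6-FAM-labelled RT-PCR products, reflects activity of a transfected THRa1-Gal4 fusion in HepG2 liver cells. Cells were dosed for 24 h; activity was fitted in the positive direction against DMSO.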
# [11] = read-out: E-selectin (Homo sapiens) (UniProt P16581); assay: BSK_3C_Eselectin: BioMAP Diversity Plus: 3C Assay for Eselectin Biomarker Activity (AID 2283015); conditions: primary human endothelial cells (HUVEC); actives raise or lower the signal;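 for outcome: cell surface E-selectin protein quantified by ELISA 24 h after dosing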
# How it was run: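 ELISA read-out of E-selectin on endothelial monolayers after 24 h chemical treatment. Human umbilical vein primary cells served as the system, with DMSO defining baseline activity for bidirectional fitting.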
# [12] = read-out: Interleukin-1 alpha (IL1a), IL1A (gene 3552); assay: BSK_BE3C_IL1a: BioMAP Diversity Plus: BE3C Assay for Interleukin-1 alpha (IL1a) Biomarker Activity (AID 2283016); conditions: primary human bronchial epithelial cells; actives raise or lower the signal
# How it was run: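 BE3C primary human bronchial epithelium; cpd 24 h; IL-1a by ELISA; bidirectional fit vs DMSO; parallel SRB (0.1% SRB, 10% TCA fix, 560 nm) for cytotoxicity.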
# [13] = read-out: Monocyte Chemoattractant Protein-1 (MCP1), CCL2 (gene 6347); assay: BSK_3C_MCP1: BioMAP Diversity Plus: 3C Assay for Monocyte Chemoattractant Protein-1 (MCP1) Biomarker Activity (AID 2283017); conditions: primary human endothelial cells (HUVEC); actives raise or lower the signal
# How it was run: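 ELISA read-out of MCP-1 from human umbilical vein endothelial cell cultures harvested 24 h post-dosing. Gain or loss of signal was fitted relative to DMSO.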
# [14] = read-out: Monocyte Chemoattractant Protein-1 (MCP1), CCL2 (gene 6347); assay: BSK_4H_MCP1: BioMAP Diversity Plus: 4H Assay for Monocyte Chemoattractant Protein-1 (MCP1) Biomarker Activity (AID 2283018); conditions: primary human endothelial cells (HUVEC); actives raise or lower the signal
# How it was run: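 ELISA read-out of MCP-1 from human vascular endothelial primary cells taken at 24 hours after compound exposure. Activity was fitted in both directions relative to DMSO, which served as negative control.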
# [15] = read-out: Human Leukocyte Antigen - DR isotype (HLADR), HLA-DRA (gene 3122); assay: BSK_3C_HLADR: BioMAP Diversity Plus: 3C Assay for Human Leukocyte Antigen - DR isotype (HLADR) Biomarker Activity (AID 2283019); conditions: primary human endothelial cells (HUVEC); actives raise or lower the signal;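 for outcome: ELISA of cell-surface HLA-DR on HUVEC 24 h after dosing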
# How it was run: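 ELISA readout of surface HLA-DR on human umbilical vein endothelium, taken 24 h after chemical treatment. Gain- and loss-of-signal were both fitted relative to DMSO.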
# [16] = target: Retinoic acid receptor alpha (Homo sapiens) (UniProt P10276); assay: ATG_RARa_TRANS: Attagene TRANS-FACTORIAL HepG2 Assay for human Retinoic Acid Receptor alpha (RARa) (AID 2283005; active = hit-call score of the fitted dose curve at least 0.9, where 1 is the maximum)
# Retinoic acid receptor alpha (Homo sapiens), sequence (P10276 whole entry, looked up, the tested form may be a part): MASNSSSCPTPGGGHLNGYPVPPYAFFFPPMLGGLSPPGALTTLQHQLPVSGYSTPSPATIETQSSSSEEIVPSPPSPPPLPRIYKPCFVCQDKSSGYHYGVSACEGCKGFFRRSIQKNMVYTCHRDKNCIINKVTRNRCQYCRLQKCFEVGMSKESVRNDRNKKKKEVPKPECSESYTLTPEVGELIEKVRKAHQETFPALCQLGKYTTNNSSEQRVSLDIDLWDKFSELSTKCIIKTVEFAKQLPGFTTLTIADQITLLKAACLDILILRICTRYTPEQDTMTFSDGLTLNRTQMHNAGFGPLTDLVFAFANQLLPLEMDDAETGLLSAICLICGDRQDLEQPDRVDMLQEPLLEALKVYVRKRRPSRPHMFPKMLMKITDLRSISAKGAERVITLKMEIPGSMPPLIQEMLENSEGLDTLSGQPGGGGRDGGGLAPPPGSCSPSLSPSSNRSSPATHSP
# How it was run: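 Reporter transcripts, measured by RT-PCR with fluorescent labeling and capillary electrophoresis after 24 h dosing, reflect activity of an exogenous human RARa–GAL4 fusion in transiently transfected HepG2. Fitted for increase relative to DMSO.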
# [17] = target: human Retinoic Acid Receptor gamma (RARg), RARG (gene 5916) (UniProt P13631); assay: ATG_RARg_TRANS: Attagene TRANS-FACTORIAL HepG2 Assay for human Retinoic Acid Receptor gamma (RARg) (AID 2283009; active = hit-call score of the fitted dose curve at least 0.9, where 1 is the maximum;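 for AC50: AC50 is for reporter induction above DMSO meaning RARg activation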)
# human Retinoic Acid Receptor gamma (RARg), RARG (gene 5916), sequence (P13631 whole entry, looked up): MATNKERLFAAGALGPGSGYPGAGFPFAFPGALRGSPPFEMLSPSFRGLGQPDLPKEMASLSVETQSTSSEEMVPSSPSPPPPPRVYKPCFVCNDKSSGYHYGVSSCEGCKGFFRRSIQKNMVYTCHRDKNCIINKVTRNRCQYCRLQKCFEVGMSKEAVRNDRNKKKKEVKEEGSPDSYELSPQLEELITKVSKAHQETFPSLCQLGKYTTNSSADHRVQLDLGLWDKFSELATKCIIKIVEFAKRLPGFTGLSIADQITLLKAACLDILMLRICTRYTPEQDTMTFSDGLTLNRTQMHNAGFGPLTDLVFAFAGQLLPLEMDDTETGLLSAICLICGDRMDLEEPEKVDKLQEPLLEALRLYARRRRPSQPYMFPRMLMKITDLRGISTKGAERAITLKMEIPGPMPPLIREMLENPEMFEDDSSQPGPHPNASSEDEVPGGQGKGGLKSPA
# How it was run: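 Transient transfection of HepG2 with multi-reporter constructs, then 24 h chemical treatment. Total RNA isolated, reverse-transcribed, PCR-amplified, fluorescently labelled and resolved by capillary electrophoresis; activity scored as mRNA induction versus DMSO.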
# [18] = target: human RAR-related Orphan Receptor gamma (RORg), RORC (gene 6097) (UniProt P51449); assay: ATG_RORg_TRANS: Attagene TRANS-FACTORIAL HepG2 Assay for human RAR-related Orphan Receptor gamma (RORg) (AID 2283011; active = hit-call score of the fitted dose curve at least 0.9, where 1 is the maximum)
# human RAR-related Orphan Receptor gamma (RORg), RORC (gene 6097), sequence (P51449 whole entry, looked up, the tested form may be a part): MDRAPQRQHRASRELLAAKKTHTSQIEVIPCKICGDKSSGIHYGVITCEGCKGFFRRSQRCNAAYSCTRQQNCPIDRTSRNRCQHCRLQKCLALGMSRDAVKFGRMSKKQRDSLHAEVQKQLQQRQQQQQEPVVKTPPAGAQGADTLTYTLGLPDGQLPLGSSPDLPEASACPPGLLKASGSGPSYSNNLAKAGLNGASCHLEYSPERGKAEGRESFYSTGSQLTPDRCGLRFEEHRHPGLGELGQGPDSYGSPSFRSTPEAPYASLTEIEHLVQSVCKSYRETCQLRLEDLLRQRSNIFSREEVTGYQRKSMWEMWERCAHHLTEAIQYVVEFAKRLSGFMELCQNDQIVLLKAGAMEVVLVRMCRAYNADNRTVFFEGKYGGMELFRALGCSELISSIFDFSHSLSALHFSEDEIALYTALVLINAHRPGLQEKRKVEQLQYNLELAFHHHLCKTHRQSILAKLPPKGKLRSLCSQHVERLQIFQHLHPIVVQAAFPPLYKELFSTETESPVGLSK
# How it was run: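 First, HepG2 liver cells were transfected with GAL4-UAS-driven reporter constructs and the RORg-Gal4 fusion. Next, they were treated with chemical for 24 h. Finally, reporter mRNA was quantified by RT-PCR and capillary electrophoresis, with upward activity fitted against DMSO.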
# [19] = target: Nuclear receptor subfamily 1 group I member 2 (Homo sapiens) (UniProt O75469); assay: ATG_PXR_TRANS: Attagene TRANS-FACTORIAL HepG2 Assay for human Pregnane X Receptor (PXR) (AID 2283008; active = hit-call score of the fitted dose curve at least 0.9, where 1 is the maximum)
# How it was run: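 HepG2 cells transiently transfected with GAL4-UAS reporter units and PXR-Gal4 chimera, exposed 24 h. Reporter mRNA quantified by RT-PCR, fluorescent labelling, HpaI digestion and capillary electrophoresis; gain of signal vs DMSO.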
# E-selectin (Homo sapiens), sequence (P16581 whole entry, looked up): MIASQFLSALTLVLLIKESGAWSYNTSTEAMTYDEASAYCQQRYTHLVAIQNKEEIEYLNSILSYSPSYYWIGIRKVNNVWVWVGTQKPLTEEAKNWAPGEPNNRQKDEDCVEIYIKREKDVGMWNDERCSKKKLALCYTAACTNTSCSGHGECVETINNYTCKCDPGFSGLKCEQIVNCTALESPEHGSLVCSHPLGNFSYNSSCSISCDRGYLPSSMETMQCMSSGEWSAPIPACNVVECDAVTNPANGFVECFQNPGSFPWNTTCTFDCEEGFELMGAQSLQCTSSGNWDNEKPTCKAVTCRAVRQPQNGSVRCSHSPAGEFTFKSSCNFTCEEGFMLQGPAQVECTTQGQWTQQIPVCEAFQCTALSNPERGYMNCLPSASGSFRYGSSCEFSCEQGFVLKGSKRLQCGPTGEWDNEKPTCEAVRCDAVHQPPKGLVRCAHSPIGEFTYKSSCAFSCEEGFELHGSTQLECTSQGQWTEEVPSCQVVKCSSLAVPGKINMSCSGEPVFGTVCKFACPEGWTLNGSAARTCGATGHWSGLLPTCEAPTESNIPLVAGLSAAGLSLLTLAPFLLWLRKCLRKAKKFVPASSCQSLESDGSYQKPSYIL
smiles,measurement,setting,value
Oc1ccc(Nc2ccccc2)cc1,AC50,[1],0.547 µM (active)
same,outcome,[2],inactive
same,outcome,[3],inactive
same,outcome,[4],inactive
same,AC50,[5],14.6 µM (active)
same,AC50,[6],23.4 µM (active)
same,outcome,[7],inactive
same,outcome,[8],inactive
same,outcome,[9],inactive
same,outcome,[10],inactive
same,AC50,[11],20 µM (active)
same,AC50,[12],13.4 µM (active)
same,outcome,[13],inactive
same,AC50,[14],9.6 µM (active)
same,AC50,[15],20 µM (active)
O=C(O)C(F)(F)C(F)(F)C(F)(F)C(F)(F)C(F)(F)C(F)(F)C(F)(F)C(F)(F)C(F)(F)C(F)(F)C(F)(F)C(F)(F)F,AC50,[1],9.18 µM (active)
same,outcome,[1],inactive
same,outcome,[3],inactive
same,outcome,[4],inactive
same,outcome,[16],inactive
same,AC50,[5],20.6 µM (active) and 6.79 µM (active)
same,outcome,[6],inactive
same,outcome,[17],inactive
same,outcome,[7],inactive
same,outcome,[18],inactive
same,outcome,[8],inactive
same,outcome,[9],inactive
same,outcome,[10],inactive
same,outcome,[11],inactive
same,outcome,[12],inactive
same,outcome,[13],inactive
same,outcome,[14],inactive
same,outcome,[15],inactive
CCCCCCCCCCCCCCCC[N+](C)(C)Cc1ccccc1,AC50,[1],6.55 µM (active)
same,AC50,[2],45 µM (active)
same,AC50,[4],2.35 µM (active)
same,outcome,[16],inactive
same,AC50,[5],0.604 µM (active)
same,AC50,[6],60.2 µM (active)
same,outcome,[19],inactive
same,AC50,[17],49.9 µM (active)
same,outcome,[7],inactive
same,outcome,[18],inactive
same,outcome,[8],inactive
same,outcome,[9],inactive
same,AC50,[11],7.67 µM (active)
same,AC50,[12],8.81 µM (active)
same,AC50,[13],5 µM (active)
same,AC50,[14],1.37 µM (active)
same,AC50,[15],0.977 µM (active)
OCC(F)(F)C(F)(F)C(F)(F)C(F)(F)C(F)(F)C(F)F,outcome,[1],inactive
same,outcome,[3],inactive
same,outcome,[4],inactive
same,outcome,[16],inactive
same,outcome,[5],inactive
same,outcome,[6],inactive
same,outcome,[19],inactive
same,outcome,[18],inactive
same,outcome,[11],inactive
same,outcome,[12],inactive
same,outcome,[13],inactive
same,outcome,[14],inactive
same,outcome,[15],inactive
O=C(O)C(F)(OC(F)(F)C(F)(OC(F)(F)C(F)(OC(F)(F)C(F)(F)C(F)(F)F)C(F)(F)F)C(F)(F)F)C(F)(F)F (configuration not stated),outcome,[1],inactive
same,outcome,[2],inactive
same,outcome,[3],inactive
same,outcome,[4],inactive
same,outcome,[16],inactive
same,outcome,[5],inactive
same,outcome,[6],inactive
same,outcome,[17],inactive
same,outcome,[7],inactive
same,outcome,[18],inactive
same,outcome,[8],inactive
same,outcome,[11],inactive
same,outcome,[12],inactive
same,outcome,[13],inactive
same,outcome,[14],inactive
same,outcome,[15],inactive
FC(F)(F)C(F)(F)C(F)(F)C(F)(F)C(F)(F)C(F)(F)C(F)(F)I,outcome,[1],inactive
same,outcome,[2],inactive
same,outcome,[3],inactive
same,outcome,[4],inactive
same,outcome,[5],inactive
same,outcome,[6],inactive
same,outcome,[18],inactive
same,outcome,[9],inactive
same,outcome,[11],inactive
same,outcome,[12],inactive
same,outcome,[13],inactive
same,outcome,[14],inactive
same,outcome,[15],inactive
CCN(CC)c1ccc2c(C)cc(=O)oc2c1,outcome,[1],inactive
same,outcome,[2],inactive
same,outcome,[3],inactive
same,outcome,[4],inactive
same,AC50,[5],30.6 µM (active)
same,AC50,[6],27.2 µM (active)
same,outcome,[18],inactive
same,outcome,[8],inactive
same,AC50,[9],26.5 µM (active)
same,outcome,[10],inactive
same,outcome,[11],inactive
same,outcome,[12],inactive
same,outcome,[13],inactive
same,outcome,[14],inactive
same,AC50,[15],31.3 µM (active)
